Test systems include NCI-H23 lung; NCI-H226 lung; NCI-H322M lung; HOP-62 NSCLC; NCI-H460 lung; HOP-92 NSCLC; NCI-H522 lung; A549/ATCC NSCLC; 786-0 renal; COLO 205 colon; DU-145 prostate; K-562 leukemia; MALME-3M melanoma; MDA-MB-231 breast; SF-268 CNS; SF-295 CNS; SF-539 CNS; UACC-257 melanoma; M14 melanoma.
Assay in all cases: NCI-60 one-dose screen, 48 h (100 = growth as untreated, 0 = no growth, -100 = all killed)
Common to all, as to conditions: 10 µM

This is part of a sample that, as a whole, favours compounds with a hit. Of some 83,000 tested, about 20% had one in any assay.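 Growth was measured after 48 h exposure to one concentration of compound in 96-well plates. Values under 10 count as active.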 Values without a mark were called inactive. The source made the active and inactive calls.

In the case of `Cc1ccc(C(=O)N/C(=C2/OCCN2C)[P+](c2ccccc2)(c2ccccc2)c2ccccc2)cc1`, the growth is 85.1% in the test on NCI-H23 lung; 92.9% in the test on NCI-H226 lung; 100% in the test on NCI-H322M lung; 96.9% with HOP-62 NSCLC; 83.8% in the test on NCI-H460 lung; 60.3% in the test with HOP-92 NSCLC. For the same molecule, the growth with NCI-H522 lung was 57.8%; in the test on A549/ATCC NSCLC, 97.8%; in the test with 786-0 renal, 103%; in the test with COLO 205 colon, 57.9%; in the test on DU-145 prostate, 84.9%; with K-562 leukemia, 50.4%. Moreover, the growth in the test on MALME-3M melanoma is 63.6%; in the test with MDA-MB-231 breast, 65.6%; in the test with SF-268 CNS, 92.7%; in the test on SF-295 CNS, 87.3%; in the test on SF-539 CNS it was 91.4%; in the test on UACC-257 melanoma, 49.6%.
For the molecule `N#Cc1ccc(NC(=O)CSc2ccc(-c3ccc(Br)cc3)nn2)cc1`, the growth was 51.3% with NCI-H23 lung; 44.8% with NCI-H226 lung; 76.6% in the test on NCI-H322M lung; 88.6% with HOP-62 NSCLC; 64.6% in the test on NCI-H460 lung; 70.2% in the test with HOP-92 NSCLC. Moreover, the growth with NCI-H522 lung is 52%; in the test on A549/ATCC NSCLC, 64.7%; in the test with 786-0 renal, 80.2%; with COLO 205 colon, 112%; in the test with DU-145 prostate, 88.8%; in the test on K-562 leukemia it was 48.7%. For the same molecule, the growth in the test on MALME-3M melanoma was 68.8%; in the test with MDA-MB-231 breast, 76.7%; with SF-268 CNS, 62.6%; in the test on SF-295 CNS, 58.9%; in the test on SF-539 CNS, 67.2%; in the test with UACC-257 melanoma, 47.3%.
Consider `CC(=O)Nc1ccc(-c2cn(-c3cccc(C(=O)Nc4cccc(OC(F)(F)F)c4)c3)nn2)cn1`, for which the growth was 87% in the test on NCI-H23 lung; 106% in the test with NCI-H226 lung; 114% in the test on NCI-H322M lung; 97.7% in the test on HOP-62 NSCLC; 47.4% in the test with NCI-H460 lung; 122% with HOP-92 NSCLC. In addition, the growth in the test on NCI-H522 lung was 88.5%; in the test with A549/ATCC NSCLC it was 86.3%; in the test with 786-0 renal, 115%; in the test with COLO 205 colon, 111%; with DU-145 prostate, 84.4%; in the test with K-562 leukemia it was 61.8%. Besides, the growth in the test with MALME-3M melanoma was 26.4%; with MDA-MB-231 breast, 97.4%; in the test on SF-268 CNS, 86.3%; with SF-295 CNS, 87.4%; in the test with SF-539 CNS, 84.3%; with UACC-257 melanoma it was 89.8%. For the same molecule, in the test on M14 melanoma, the growth is 80.4%.
As for `O=C(CSc1nnc(-c2ccc3nc(-c4ccccc4)[nH]c3c2)o1)Nc1ccc(Br)cc1`, the growth in the test with NCI-H23 lung was 54.2%; in the test with NCI-H226 lung, 80.2%; in the test with NCI-H322M lung, 86.3%; in the test on HOP-62 NSCLC, 92.2%; in the test on NCI-H460 lung, 6.71% (active); with HOP-92 NSCLC, 135%. For the same molecule, the growth with NCI-H522 lung was 61.2%; in the test with A549/ATCC NSCLC, 66.2%; in the test with 786-0 renal, 66.7%; in the test with COLO 205 colon it was 81.1%; in the test with DU-145 prostate, 78.2%; with K-562 leukemia, 18.4%. Further, the growth in the test with MALME-3M melanoma was 5.76% (active); in the test with MDA-MB-231 breast, 52.3%; in the test on SF-268 CNS, 87.8%; with SF-295 CNS it was 74.3%; with SF-539 CNS it was 8.7% (active); in the test on UACC-257 melanoma, 98.8%.
As to `Cc1ccc(C(=O)CSc2nnc(-c3c[nH]c4ccccc34)n2-c2ccccc2)cc1`, the growth in the test with NCI-H23 lung was 17.3%; in the test on NCI-H226 lung it was -41.3% (active); in the test on NCI-H322M lung, 74.9%; in the test on HOP-62 NSCLC, 7.8% (active); with NCI-H460 lung, 29.3%; in the test on HOP-92 NSCLC, -7.56% (active). Moreover, the growth with NCI-H522 lung was 1.43% (active); in the test on A549/ATCC NSCLC, 53.3%; in the test with 786-0 renal, -35.4% (active); in the test on COLO 205 colon it was 75%; in the test on DU-145 prostate, 78.9%; in the test on K-562 leukemia, 27.2%. In addition, the growth is 35.1% with MALME-3M melanoma; -2.39% (active) in the test with MDA-MB-231 breast; 29.7% in the test on SF-268 CNS; 11.1% in the test on SF-295 CNS; 22.1% in the test with SF-539 CNS; 77.3% in the test with UACC-257 melanoma. Also, the growth in the test on M14 melanoma was 51.2%.
Take `Cc1noc2c(Cc3ccc([N+](=O)[O-])cc3)nn(CC(=O)N/N=C/c3ccc(Br)cc3)c(=O)c12`: the growth was 87.7% with NCI-H23 lung; 67.7% in the test on NCI-H226 lung; 104% in the test on NCI-H322M lung; 72.4% with HOP-62 NSCLC; 81.5% in the test on NCI-H460 lung; 50.6% in the test on HOP-92 NSCLC. The growth with NCI-H522 lung was 98.6%; in the test on A549/ATCC NSCLC it was 65.1%; with 786-0 renal, 4.46% (active); in the test on COLO 205 colon, 119%; in the test with DU-145 prostate, 74.9%; in the test with K-562 leukemia, 88.7%. Moreover, the growth was 66% in the test with MALME-3M melanoma; 46.4% with MDA-MB-231 breast; 72.1% with SF-268 CNS; 89.5% in the test on SF-295 CNS; 26.1% with SF-539 CNS; 106% in the test on UACC-257 melanoma. Moreover, the growth in the test on M14 melanoma was 93.4%.
As to `COc1ccc2ncc(C#Cc3cncc(C(=O)Nc4ccc(CN5CCN(C)CC5)c(C(F)(F)F)c4)c3)n2n1`, the growth was -80.9% (active) in the test on NCI-H23 lung; -68.4% (active) in the test on NCI-H226 lung; -98% (active) with NCI-H322M lung; -61% (active) with HOP-62 NSCLC; -75.3% (active) in the test on NCI-H460 lung; -72% (active) in the test on HOP-92 NSCLC. The growth is -65.5% (active) with NCI-H522 lung; -51.7% (active) in the test with A549/ATCC NSCLC; -55.7% (active) with 786-0 renal; -63.8% (active) with COLO 205 colon; -100% (active) with DU-145 prostate; -9.3% (active) in the test on K-562 leukemia. The growth is -93.6% (active) in the test on MALME-3M melanoma; -95.8% (active) with MDA-MB-231 breast; -64.5% (active) with SF-268 CNS; -97.5% (active) with SF-295 CNS; -100% (active) with SF-539 CNS; -62.2% (active) with UACC-257 melanoma. The growth in the test on M14 melanoma is -80.2% (active).
`CC(C)C1=C[C@@]23CC[C@@H]4[C@](C)(CCC[C@]4(C)C(=O)NCc4ccccc4)[C@H]2C[C@@H]1[C@H]1C(=O)CCC(=O)[C@H]13`: the growth in the test on NCI-H23 lung was 59%; in the test on NCI-H226 lung, 40.7%; with NCI-H322M lung, 93.4%; in the test on HOP-62 NSCLC it was 94.4%; in the test on NCI-H460 lung, 84.5%; in the test with HOP-92 NSCLC it was 68.9%. Further, the growth in the test with NCI-H522 lung was -12.5% (active); in the test with A549/ATCC NSCLC, 81.6%; with 786-0 renal it was 87.2%; in the test with COLO 205 colon, 103%; in the test on DU-145 prostate it was 98.1%; with K-562 leukemia, 55.7%. Also, the growth with MALME-3M melanoma was 95.5%; in the test on MDA-MB-231 breast, 86.5%; with SF-268 CNS, 80.4%; with SF-295 CNS it was 83.1%; in the test on SF-539 CNS, 72.2%; in the test on UACC-257 melanoma, 77.6%. Also, the growth in the test on M14 melanoma is 86.9%.

(Values after PubChem BioAssay (NCI).)
